LAP4 TOR yeast – modulators of LAP4-GFP expression in yeast, primary screen, S. cerevisiae, multiplex flow cytometry, MLPCN library. GFP response vs DMSO, % at 10 µM. AID 2023, 2009. 3 h; median GFP as percent of DMSO wells. actives 0.34% (n = 320,000);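 active = GFP response vs DMSO above a set limit, about the screen mean plus 3 SD, cut at about 150% in these data; inconclusive = under 70 cell events counted for the yeast strain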
CIT2-GFP yeast – modulators of CIT2-GFP expression in yeast, primary screen, S. cerevisiae, GFP fusion, multiplex flow cytometry, MLPCN library; GFP response vs DMSO, % at 10 µM; actives 0.065% (n = 320,000); AID 2029, 2009; S. cerevisiae CIT2-GFP strain, 3 h; 100 means same as DMSO wells;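 active = GFP response relative to DMSO above a set limit, near the screen mean plus 3 SD, cut at about 150% in these data; inconclusive = Fewer than 70 cells measured for a yeast strain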;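 also: ratio of well median GFP fluorescence to mean of DMSO wells on the plate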
VLA-4 inh – inhibition in human VLA-4 binding assay, primary screen, VLA-4 allosteric modulator project, MLPCN library, flow cytometry, VLA-4 expressing cells; Integrin alpha-4 (Homo sapiens), P13612; ligand binding flow cytometry; inhibition, % (about 7 µM as worked out from the volumes in the protocol); actives 0.2% (n = 330,000); in the data active = inhibition above about 50%
Target sequence (P13612 whole entry, looked up): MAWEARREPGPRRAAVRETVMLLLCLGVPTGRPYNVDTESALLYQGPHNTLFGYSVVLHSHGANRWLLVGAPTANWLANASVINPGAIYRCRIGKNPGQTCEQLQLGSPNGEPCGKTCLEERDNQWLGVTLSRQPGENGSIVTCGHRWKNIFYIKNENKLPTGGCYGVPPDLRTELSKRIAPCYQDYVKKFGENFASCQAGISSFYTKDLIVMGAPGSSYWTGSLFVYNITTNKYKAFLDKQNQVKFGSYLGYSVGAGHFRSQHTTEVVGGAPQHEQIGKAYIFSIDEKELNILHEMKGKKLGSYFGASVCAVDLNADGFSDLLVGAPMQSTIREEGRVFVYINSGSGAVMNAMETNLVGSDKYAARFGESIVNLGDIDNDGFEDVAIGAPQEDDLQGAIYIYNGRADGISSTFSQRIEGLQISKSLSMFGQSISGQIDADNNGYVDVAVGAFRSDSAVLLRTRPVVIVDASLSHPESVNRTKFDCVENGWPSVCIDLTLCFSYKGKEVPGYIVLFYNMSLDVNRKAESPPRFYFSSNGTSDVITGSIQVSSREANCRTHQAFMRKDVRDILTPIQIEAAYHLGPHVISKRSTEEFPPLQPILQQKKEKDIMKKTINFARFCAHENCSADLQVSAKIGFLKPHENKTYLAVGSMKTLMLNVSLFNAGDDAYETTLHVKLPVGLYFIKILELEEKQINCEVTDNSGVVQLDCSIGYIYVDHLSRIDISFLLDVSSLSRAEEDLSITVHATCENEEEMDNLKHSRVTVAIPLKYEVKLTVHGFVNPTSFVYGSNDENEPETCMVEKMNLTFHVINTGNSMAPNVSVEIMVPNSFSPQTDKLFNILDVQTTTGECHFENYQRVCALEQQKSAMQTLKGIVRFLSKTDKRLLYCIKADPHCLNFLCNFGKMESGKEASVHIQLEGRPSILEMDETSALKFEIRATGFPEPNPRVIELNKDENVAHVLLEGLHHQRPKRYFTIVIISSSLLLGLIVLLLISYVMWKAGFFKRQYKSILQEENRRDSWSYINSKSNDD
RPL19A-GFP yeast – RPL19A-GFP expression modulators in yeast, primary screen, cell-based, S. cerevisiae, multiplex flow cytometry, MLPCN | S. cerevisiae RPL19A-GFP strain, 3 h; active compounds read low | AID 2025, 2009 | percent response vs DMSO, % at 10 µM | actives 0.3% (n = 330,000);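 active = percent response vs DMSO below 50%; inconclusive = fewer than 70 events counted for the yeast strain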;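 also: median channel GFP fluorescence of the barcoded RPL19A-GFP strain; ratio of sample median GFP to plate DMSO average so 100% = DMSO; lower means less RPL19A-GFP as with rapamycin TOR inhibition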
MEP2 TOR yeast – modulators of MEP2-GFP levels in yeast, primary screen, S. cerevisiae, multiplex flow cytometry, MLPCN library; actives 0.51% (n = 330,000); GFP response vs DMSO, % at 10 µM; S. cerevisiae MEP2-GFP strain, 3 h; 100% = DMSO control level; AID 2016, 2009;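 active = GFP response versus DMSO above a set limit, roughly screen mean plus 3 SD, cut at about 180% in these data; inconclusive = fewer than 70 cells counted for a yeast strain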;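 also: median GFP fluorescence of the barcode-gated MEP2-GFP cells per well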
AGP1-GFP MLPCN – modulators of AGP1-GFP expression in yeast TOR pathway, primary screen, cell-based, multiplex flow cytometry, S. cerevisiae, MLPCN library; GFP response vs DMSO, % at 10 µM; AID 2066, 2009; 3 h; GFP as percent of DMSO wells; actives 0.02% (n = 320,000);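 active = GFP response relative to DMSO above a set limit, near screen average plus 3 SD, cut at about 150% in these data; inconclusive = fewer than 70 cells counted for the yeast strain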;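 also: median GFP channel fluorescence of the gated AGP1 strain per well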
LAP4-GFP pick2 – LAP4-GFP expression modulators in yeast, confirmation, cell-based, second cherry pick, flow cytometry | S. cerevisiae LAP4-GFP strain, 3 h | actives 20% (n = 590) | GFP response vs DMSO, % at 10 µM | shares compounds with LAP4 TOR yeast | AID 2621, 2010;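 active = GFP signal as percent of the solvent control above about 150%, meaning raised reporter expression, limit read from the data; inconclusive = fewer than 70 cells counted in the well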;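 also: ratio of well median GFP fluorescence to plate DMSO mean so 100% = DMSO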
MEP2-GFP pick2 – modulators of MEP2-GFP levels in yeast, confirmation, S. cerevisiae, flow cytometry GFP, second cherry picks. S. cerevisiae MEP2-GFP strain, 3 h. GFP response vs DMSO, % at 10 µM. shares compounds with LAP4 TOR yeast. AID 2622, 2010. actives 10% (n = 590);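 active = GFP signal above 150% of the solvent control wells, that is a rise of more than half; inconclusive = fewer than 70 yeast cells counted in the well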;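 also: median channel GFP fluorescence of all gated yeast cells per well; ratio of median GFP to plate DMSO average so 100% = DMSO level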
RPL19A GFP CP2 – RPL19A-GFP modulators in TOR pathway yeast, confirmation, cell-based, S. cerevisiae, flow cytometry, second cherry pick | S. cerevisiae RPL19A-GFP strain, 3 h; active compounds read low; 100% means same as DMSO wells | shares compounds with LAP4 TOR yeast | actives 3% (n = 590) | GFP response vs DMSO, % at 10 µM;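 active = under 65% GFP response relative to DMSO; inconclusive = yeast strain with under 70 measured events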;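 also: median GFP channel fluorescence per well over the all cells gate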
CIT2-GFP pick2 – modulators of CIT2-GFP expression in yeast, confirmation, flow cytometry, second cherry pick, single plex; shares compounds with LAP4 TOR yeast; S. cerevisiae CIT2-GFP strain, 3 h; DMSO control wells read 100%; GFP response vs DMSO, % at 10 µM; actives 8% (n = 590);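 active = GFP response vs DMSO above about 150%, limit read from the data; inconclusive = fewer than 70 events counted for a yeast strain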;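 also: median green fluorescence per well over all gated yeast cells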
AGP1 GFP CP2 – AGP1-GFP expression modulators, hit retest, confirmation, cell-based, flow cytometry, S. cerevisiae, cherry pick set 2. percent response vs DMSO, % at 10 µM. 590 tested, under 10 active. shares compounds with LAP4 TOR yeast. S. cerevisiae AGP1-GFP strain, 3 h;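 active = over 150 percent of DMSO response; inconclusive = yeast strain measured with under 70 events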;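 also: median GFP channel fluorescence over all cells without mother daughter split; sample median GFP divided by mean DMSO control so 100% equals DMSO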
s288c autofluor – compound autofluorescence in yeast s288c, dose response, artefact control for yeast TOR pathway GFP screen, s288c strain. fluorescence change (kMESF span) at 33 µM. shares compounds with LAP4 TOR yeast. S. cerevisiae s288c, 520 nm autofluorescence, flow cytometry, 3 h; active compounds read high; zero means same as solvent-only cells. 610 tested, under 10 active. AID 2757, 2010;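 active = fluorescence span over the dose series, or activity score, above about 33, limit read from the data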
Yeast autofl DR – autofluorescence of compounds in yeast s288c, dose response, artefact control for yeast TOR pathway GFP screen, primary hits, KU SAR, s288c parental | shares compounds with LAP4 TOR yeast | S. cerevisiae s288c parental, compound autofluorescence, flow cytometry, 3 h | fluorescence change (span) at 33 µM | 110 tested, under 10 active;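 active = fluorescence change span, or the activity score built from it, above 25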
TORC1 bypass gr – wild-type yeast growth inhibition sparing TORC1 bypass cells, mechanism study for yeast TOR pathway GFP screen, BY4741 wild type, TORC1 bypass strain. growth rating (0-3) at 30 µM. shares compounds with LAP4 TOR yeast. S. cerevisiae BY4741 spot growth rating, 48-72 h; active compounds read low. 120 tested, under 10 active. AID 504456, 2011;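 active = growth rating at most 1 for wild type yeast while the TORC1 bypass strain still grows fully, rated 3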
* hit, by the source's call; i = inactive; ? = inconclusive; nt = not tested or not shown; + = active, no number; [ ] = another dose, or the depositor's remark. In the library only some 1.1% were active in any assay of this set; here they are far more common.

SMILES	LAP4 TOR yeast	CIT2-GFP yeast	VLA-4 inh	RPL19A-GFP yeast	MEP2 TOR yeast	AGP1-GFP MLPCN	others
Oc1c(Br)cc(Br)cc1C=Nc1ccc2[nH]ncc2c1	183.9*	79.6	6.2	70.3	91.7	80.2	s288c autofluor=1.01
Cc1ccc(S(=O)(=O)N2CCC[C@H]2C(=O)OCC(=O)N2CCc3ccccc32)cc1	93.2	93.6	7.2	95.7	95.3	95.7
COCc1cc(C)nc(SCC[N+](C)(C)CC(=O)Nc2cccc(C(F)(F)F)c2)c1C#N	101.2	103.2	0.1	95.0	105.5	100.8
C=C(CC[C@@H](O)C(C)(C)O)[C@H]1CC[C@]2(C)[C@@H]1CCC1[C@@]3(C)CCC(=O)C(C)(C)C3CC[C@]12C (stereo partly drawn)	157.8*	81.7	-3.6	98.6	88.5	111.5	LAP4-GFP pick2=105.8;MEP2-GFP pick2=96.5;RPL19A GFP CP2=95.8;CIT2-GFP pick2=92.7;AGP1 GFP CP2=100.6
CC(C)[C@]1(c2ccccc2)ON(c2ccccc2C(F)(F)F)C1=O	94.0	93.7	17.9	93.9	93.8	93.0	LAP4-GFP pick2=108.7;MEP2-GFP pick2=103.2;RPL19A GFP CP2=104.2;CIT2-GFP pick2=114.2;AGP1 GFP CP2=107.9;s288c autofluor=-0.2
CCCn1cc(S(=O)(=O)CC(=O)Nc2ccc(OC)cc2OC)c2ccccc21	100.3	93.1	8.1	98.3	103.9	98.7
COc1cccc(CSCC(=O)NCCc2ccccc2)c1OC	100.7	104.3	13.1	107.1	104.2	100.8
C/C(=N\Nc1ncnc2sc(C)c(C)c12)c1ccccn1	869.2*	+	i	182.6	+	202.9*	s288c autofluor=93.5*
O=C(Oc1c(Cl)cc(Cl)c2cccnc12)c1cccc([N+](=O)[O-])c1	187.4*	107.5	5.9	92.2	94.7	92.3	s288c autofluor=2.44;Yeast autofl DR=0.24;TORC1 bypass gr=0
O=C(CSCc1ccccc1)N=Nc1c(O)[nH]c2ccccc12	90.2	98.4	6.4	101.1	99.6	98.0
Cc1ccc(S(=O)(=O)ON2C(=O)c3ccccc3C2=O)c(C)c1	122.1	69.7	30.8	61.4	98.5	57.1	LAP4-GFP pick2=132.3;MEP2-GFP pick2=167.7*;RPL19A GFP CP2=70.6;CIT2-GFP pick2=122.4;AGP1 GFP CP2=87.0;s288c autofluor=1.31
COc1cc(N=c2ssnc2Cl)cc(OC)c1	150.5*	74.1	15.5	91.0	90.2	83.8	LAP4-GFP pick2=114.4;MEP2-GFP pick2=109.8;RPL19A GFP CP2=92.7;CIT2-GFP pick2=121.0;AGP1 GFP CP2=95.8;s288c autofluor=1.01
CCCN(CCC)C(=O)c1cc(S(=O)(=O)N2CCCCC2)c[nH]1	99.5	103.2	-19.1	99.3	109.7	105.2
N/C(Cc1ccc(Cl)cc1)=N\OC(=O)c1ccccc1	192.4*	110.7	-5.5	81.8	105.8	62.1	LAP4-GFP pick2=218.4*;MEP2-GFP pick2=165.9*;RPL19A GFP CP2=89.9;CIT2-GFP pick2=225.3*;AGP1 GFP CP2=76.5;s288c autofluor=1.7
O=C(CNC(=O)c1ccccc1)OCC(=O)c1ccc(Cl)s1	189.8*	90.7	6.1	95.6	108.8	83.2	LAP4-GFP pick2=101.2;MEP2-GFP pick2=103.1;RPL19A GFP CP2=98.9;CIT2-GFP pick2=100.1;AGP1 GFP CP2=98.8
Nc1nc(NCCc2ccccc2)nc(Nc2cccc(F)c2)c1[N+](=O)[O-]	nt	nt	nt	nt	nt	nt	Yeast autofl DR=0.1;TORC1 bypass gr=3
COc1ccc(S(=O)(=O)N2CCCOC2CNC(=O)C(=O)NCCc2ccco2)cc1C (stereo not drawn)	109.5	117.9	7.0	97.8	115.2	111.2
COc1ccc(C(=O)O/N=C(\N)Cc2ccc(Cl)cc2)cc1OC	101.6	104.0	-10.1	98.3	101.3	94.8
CCCCn1c(N)c(N(CC(C)C)C(=O)CC2CCCC2)c(=O)[nH]c1=O	105.3	99.4	18.8	95.3	98.6	100.8
O=c1c2cc(Br)ccc2nc(-c2ccc([N+](=O)[O-])cc2)n1O	120.7	69.3	-0.7	64.9	87.6	68.2	LAP4-GFP pick2=148.3;MEP2-GFP pick2=169.4*;RPL19A GFP CP2=51.4*;CIT2-GFP pick2=121.0;AGP1 GFP CP2=80.5;s288c autofluor=0.2
O=C(NCc1cccs1)c1cc(-c2ccccc2)nc2ccccc12	73.1	82.8	-1.4	100.7	87.8	87.5
O=[N+]([O-])c1ccc(Sc2nc3ccccc3o2)c([N+](=O)[O-])c1	164.7*	107.1	32.6	102.2	98.5	97.7	s288c autofluor=0.51
O=C(O)C1Sc2[nH]c(=O)sc2C2c3cc(Br)ccc3OC(=O)C12 (stereo not drawn)	150.6*	101.2	-0.5	99.1	112.4	90.2	s288c autofluor=3.26
Cc1nn(C)c(C)c1N1C(=O)c2cccc3c(Br)ccc(c23)C1=O	109.8	85.2	5.0	99.9	101.5	98.2	s288c autofluor=-0.2
COc1cc(/C=C2\C(=O)ON=C2c2ccc(Cl)cc2)ccc1O	224.3*	88.6	-6.1	85.2	98.3	87.2	s288c autofluor=0.5
COc1ccc([N+](=O)[O-])c(S(=O)(=O)c2ccccc2)n1	218.5*	83.6	17.1	73.5	84.9	107.8	s288c autofluor=0.81;Yeast autofl DR=0.21;TORC1 bypass gr=3
COc1ccccc1[C@@]1(C)ON(c2ccccc2C(F)(F)F)C1=O	155.4*	85.2	26.3	92.5	87.9	77.5	LAP4-GFP pick2=140.4;MEP2-GFP pick2=118.1;RPL19A GFP CP2=103.6;CIT2-GFP pick2=127.8;AGP1 GFP CP2=105.0;s288c autofluor=0.3
CC(=O)c1ccc(OCc2cc(C(=O)N(C)C3CCOC3)no2)cc1 (stereo not drawn)	97.2	100.9	0.0	105.1	100.5	95.9

Screening data (PubChem BioAssay)
